Bioassay records as filed in PubChem BioAssay.
KB-3-1 tox = qHTS assay for MDR1-selective chemotherapeutics: Primary screen using the parental adenocarcinoma cell KB-3-1 | KB-3-1 viability, CellTiter-Glo ATP luminescence, 72 h | Potency, µM (titrated, usually from 46.1 µM), hits mostly cytotoxic | 400,000 compounds, 1.4% hits | AID 1347075, 2019; note: % is set by controls: 0 for no effect and ±100 for the full control effect; nearly all actives have a fitted effect of over 60% in size
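Multi-concentration cytotoxicity screen in KB-3-1 cells grown in DMEM lacking phenol red with 10% FBS. After 72 h at 37 °C with compound, ATP-dependent luminescence was recorded.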
PTAP TSG101 blk = qHTS Assay for Iinhibitors of HIV-1 Budding by Blocking the Interaction of PTAP/TSG101 | Fluorescence polarization, FITC-PTAP peptide / Tsg101 binding | Potency, µM (highest dose often 115 µM), for the others: top-dose activity change, negative = inhibition, most hits filed as inhibitors | 340,000 tested, under 10 active | AID 493005, 2010; active = well fitted inhibition curve with a large enough effect in the main read-out, with a control signal flat, not every such curve was filed as active; inconclusive = small, poorly fitted or top-dose-only effect, or effect the other way, or a change in a side signal; inactive = no such curve, though single readings can be large or run the other way; note: % of control where 0% means no effect
Target sequence (Q99816 whole entry, looked up): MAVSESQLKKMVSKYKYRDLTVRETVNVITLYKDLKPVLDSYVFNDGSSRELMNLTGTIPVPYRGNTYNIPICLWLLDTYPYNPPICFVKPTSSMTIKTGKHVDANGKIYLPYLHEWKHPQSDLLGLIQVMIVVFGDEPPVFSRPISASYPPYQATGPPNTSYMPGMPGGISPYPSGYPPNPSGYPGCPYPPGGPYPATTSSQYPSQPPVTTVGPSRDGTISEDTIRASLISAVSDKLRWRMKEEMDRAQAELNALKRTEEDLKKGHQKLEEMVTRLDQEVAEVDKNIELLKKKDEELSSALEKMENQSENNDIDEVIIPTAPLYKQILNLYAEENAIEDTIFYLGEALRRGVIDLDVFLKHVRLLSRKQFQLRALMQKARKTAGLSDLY
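Tsg101 binding domain (10 uM final) was mixed with compound and a FITC-labeled PTAP peptide (50 nM final) in HEPES pH 7.5 buffer with NaCl, Tween 20, EDTA and TCEP; fluorescence polarization was read after 20 min at r.t.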
KB-V1 MDR tox = qHTS assay for MDR1-selective chemotherapeutics: Primary screen using the drug-selected MDR subline cells KB-V1. KB-V1 MDR cells viability, CellTiter-Glo, 72 h. Potency, µM (titrated, usually from 46.1 µM), most hits filed as cytotoxic. 400,000 compounds, 3.4% hits. AID 1347076, 2019; note: % is set by controls: 0 for no effect and ±100 for the full control effect; nearly all actives have a fitted effect of over 60% in size
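Cytotoxicity via CellTiter-Glo luminescence after 72 h compound exposure at 37 degrees C. Cells: drug-selected KB-V1 line, DMEM phenol-red free plus 10% FBS. Compounds tested at multiple concentrations; normalized data fitted to concentration-effect curves.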
SW480 rerep = A quantitative high throughput screen for small molecules that induce DNA re-replication in SW480 colon adenocarcinoma cells; Potency, µM (highest dose often 46.1 µM), for the others: at the top dose re-replication activation, most hits filed as activators; SW480 DNA re-replication, Hoechst DNA content imaging, 48 h; AID 624297, 2012; 340,000 compounds, 1.8% hits; note: % of control where 0% means no effect; nearly all actives have a fitted effect of over 55% in size
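DNA re-replication was detected as more nuclei of elevated Hoechst intensity after 48 hr exposure to compound (23 nL pinned per well of 250 cells).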
MCF10A rerep = A quantitative high throughput screen for small molecules that induce DNA re-replication in MCF 10a normal breast cells; AID 624296, 2012; MCF 10A DNA re-replication, Hoechst nuclear intensity, 48 h; 350,000 compounds, 2.9% hits; Potency, µM (titrated, usually from 46.1 µM), inactives show top-dose activity, positive = re-replication, actives largely listed as activators; note: % of control where 0% means no effect; nearly all actives have a fitted effect of over 50% in size
RGS4 inh = Inhibitors of Regulator of G Protein Signaling (RGS) 4: qHTS; Transcreener GDP fluorescence polarization, RGS4-accelerated GTP hydrolysis; Potency, µM (series often up to 114 µM), inactives show at the top dose activity change, negative = inhibition, hits mostly inhibitors; 390,000 compounds, 0.039% hits; AID 504845, 2011; note: % is set by controls: 0 for no effect and ±100 for the full control effect; nearly all actives have a fitted effect of over 75% in size
Target sequence (P49798 whole entry, looked up): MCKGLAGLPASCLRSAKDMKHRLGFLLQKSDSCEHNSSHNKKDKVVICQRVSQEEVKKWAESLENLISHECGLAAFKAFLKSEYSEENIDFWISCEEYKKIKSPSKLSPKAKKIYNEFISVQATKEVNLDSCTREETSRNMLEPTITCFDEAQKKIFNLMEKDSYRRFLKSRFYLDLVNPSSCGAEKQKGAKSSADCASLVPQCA
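MLSMR compounds (23 nl, pin-transferred) preincubated 10 min at room temperature with a 500nM (2x) first reagent, then RGS4 at 900nM (2x) plus Transcreener GDP mix added; fluorescence polarization (620/688 nm) read before and after 90 min at 30 °C.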
* hit, by the source's call; i = inactive; ? = inconclusive; / = no result given; [ ] = remark or other dose. Most compounds without a hit are left out; they make up all but 6.6% or so of the library. Unless noted, calls come from the whole dose curve; as a rule, active = well fitted curve in the direction sought with a large enough effect; inconclusive = small, poorly fitted or top-dose-only effect, or another doubt; inactive = no such curve, though single readings can be large; an effect the other way counts as inactive or inconclusive. Potency is the fitted concentration of half-maximal effect.

SMILES	KB-3-1 tox	PTAP TSG101 blk	KB-V1 MDR tox	SW480 rerep	MCF10A rerep	RGS4 inh
O=C(/C=C/c1cccc([N+](=O)[O-])c1)N1CCN(c2ccc(F)cc2)CC1	i	-4%	21µM*	17%	1%	3%
CN(CC(=O)Nc1ccncc1)S(=O)(=O)c1ccc(Br)cc1	i	-5%	21µM*	?	25%	31%
C#CCOCCOCCOCCNc1nc(N2CCN(C(=O)CCCCCCCCCCNC(=O)[C@H](CCCCN)n3cc(C[C@@H](C)CC)nn3)CC2)nc(N2CCN(C(=O)CCCCCCCCCCNC(=O)[C@H](CCCCN)n3cc(C[C@@H](C)CC)nn3)CC2)n1	?	0%	?	-8%[9.22 µM]	18µM*	?
Cc1cc(C)cc(N2CCn3c2nc2c3c(=O)n(Cc3c(F)cccc3Cl)c(=O)n2C)c1	/	/	/	/	/	17%
COc1ccc(C(=O)Nc2ccc3c(c2)OCCO3)cc1	i	-4%	?	7.3µM*	?	14%
Cc1ccc(C(=O)N/C(=C\c2ccc(-c3ccc(Br)cc3)o2)C(=O)NCCCN(C)C)cc1	5.8µM*	-5%	?	7.3µM*	?	27%
CCOc1cc(/C=N\NC(=O)Cc2ccccc2)ccc1OCC(=O)Nc1ccc(C)c(C)c1	?	0%	?	-1%	15µM*	-1%
COc1ccc(-c2noc(CSc3nc4ccccc4[nH]3)n2)cc1	?	/	?	/	/	0%
Cc1snc(SCC(=O)c2ccc(Cl)cc2)c1C#N	i	-3%	21µM*	11%	24%	?
Cc1ccc(C(=O)NCC(=O)OCc2cc(=O)n3c(C)csc3n2)cc1	i	/	i	/	/	17%
Cc1cccc(N(Cc2cc3cc(C)ccc3[nH]c2=O)C(=O)c2cccs2)c1	i	-5%	i	-1%	10µM*	6%
CCCn1c(=O)n(-c2cc(Cl)c(OC)cc2OC)c(=O)c2c3c(sc21)CN(C(C)=O)CC3	i	/	i	/	/	-14%
Cc1ccc(CN=C2Nc3ccccc3CS2)cc1	?	-3%	13µM*	0%	?	34%
Cc1nc2c(c(C)c1CCC(=O)Nc1cccc(C(F)(F)F)c1)c(=O)n(C)c(=O)n2C	i	/	i	/	/	8%
COc1ccc(Nc2nc(-c3cc4cccc(OC)c4oc3=O)cs2)cc1	i	-5%	i	5%	?	-35%
CCC(Cc1ccccc1)NC(=O)Cn1ncc2c3ccccc3n(Cc3ccccc3)c2c1=O (stereo not given)	i	/	i	/	/	-10%
CN(Cc1ccccc1)c1nc2c(S(=O)(=O)c3ccccc3)nnn2c2ccsc12	i	/	i	/	/	2%
O=S(=O)(NCc1ccc(Cl)cc1)c1ccc2[nH]c3c(c2c1)CCCC3	?	/	i	/	/	15%
O=C(/C=C/c1ccccc1)OCC(=O)N1CCCC1	i	-8%	i	-11%	-4%	-18%
CCOc1cc(CN2CCCC(N3CCN(c4ccc(F)cc4)CC3)C2)ccc1OC (stereo not given)	i	-2%	i	-47%	4.1µM*	-43%
COc1ccc(C2=Nn3c(nnc3-c3ccccc3)SC2)cc1OC	i	-3%	?	7%	?	-14%
C=CCc1cccc(/C=N/NC(=O)C[n+]2ccccc2)c1O	?	-2%	i	?	25%	-3%
Cc1ccc2oc(C(=O)N(Cc3cccc(F)c3)C3CCS(=O)(=O)C3)c(C)c2c1 (stereo not given)	i	/	i	/	/	-19%
COc1ccc(NC(=O)CN(C)CC(=O)NC2CCCCC2C)cc1 (stereo not given)	i	-1%	18µM*	1%	6%	18%
CCOC(=O)C(=CNc1cc(C)nn1-c1ccc(Cl)cc1)C(=O)OCC	i	2%	i	-2%	?	-26%
SMILES	KB-3-1 tox	PTAP TSG101 blk	KB-V1 MDR tox	SW480 rerep	MCF10A rerep	RGS4 inh
CCC(C)NC(=O)c1c(N)n(/N=C/c2cccnc2)c2nc3ccccc3nc12 (stereo not given)	?	-7%	?	5.8µM*	2.1µM*	10%
CCCC[n+]1c2ccccc2cc2ccccc21	16µM*	-7%	i	?	3%	?
COC(=O)C1=C(C)Nc2nnnn2C1c1ccccc1Cl (stereo not given)	i	-4%	i	-5%	3%	-16%
O=C1c2ccccc2[C@@H]2C[C@@H](O)[C@H](Nc3cccc4ccccc34)CCN12	i	-4%	i	18µM*	?	4%
COc1ccc(-c2onc(C)c2C)cc1S(=O)(=O)NCc1ccc(C)o1	/	/	/	/	/	-9%
CCOC(=O)C(C(=O)Nc1ccc(C)cc1)C1CCCCC1 (stereo not given)	23µM*	-3%	9.2µM*	?	28%	-5%
COc1ccccc1-c1cc(NC=O)c2ncc(-c3ccc(S(C)(=O)=O)cc3)n2c1	13µM*	/	16µM*	/	/	/
CC1=C(C(=O)Nc2ccccc2)C(c2ccncc2)C(C#N)=C(SCC(=O)NC2CC2)N1 (stereo not given)	i	-8%	i	-3%	-6%	-14%
CSc1nc2cc(S(=O)(=O)N3CCCCC3)ccc2s1	?	-4%	15µM*	10%	7%	-14%
O=S(=O)(c1ccccc1)c1cnc(-c2cccnc2)nc1-c1ccccc1	i	-2%	8.2µM*	-7%	9%	-34%
O=[N+]([O-])c1cc(-c2ccccc2)cc([N+](=O)[O-])c1O	16µM*	-12%	21µM*	2%	?	4%
CCN(CC)c1ccc(-c2nc(-c3ccco3)no2)cc1[N+](=O)[O-]	i	/	i	/	/	16%
N#CC1(C#N)CC(C=O)=C(N)C1(C#N)CC(=O)C12CC3CC(CC(C3)C1)C2 (stereo not given)	i	0%	i	?	18µM*	-31%
Nc1c(C(=O)NCCN2CCOCC2)c2nc3ccccc3nc2n1-c1ccccc1	i	-1%	?	1%	1%	4%
Cc1ccccc1NCc1cccn1-c1nnc(N2CCC(C)CC2)s1	i	/	i	/	/	-13%
COc1cccc(C2=NOC(C(=O)Nc3cccnc3)C2)c1 (stereo not given)	i	-7%	16µM*	0%	-5%	12%
CC(C)Oc1ccc(CNS(=O)(=O)c2ccc3c(c2)C(C)(C)C(=O)N3C)cc1	i	/	i	/	/	-9%
Cc1ccc(-c2c3c(nc4sc(C(N)=O)c(N)c24)CCC3)cc1	i	-2%	?	24%	12µM*	-33%
CCOc1ccc(-n2nc(CO)c(C(=O)NCc3ccccn3)n2)cc1	/	/	/	/	/	-1%
O=C(Nc1nc(-c2ccc3c(c2)OCCO3)cs1)C1CC(=O)N(c2ccc3c(c2)OCCO3)C1 (stereo not given)	?	/	i	/	/	30%
